In PubChem BioAssay (EPA / NIEHS):
Inconclusive results are not listed. Calls of active or inactive are those of the source. How the source made its calls: active means hit-call score of the fitted dose curve at least 0.9, where 1 is the maximum; inconclusive means response in the unintended direction; inactive means score below 0.9.

What follows are compounds tested against human Dopamine Transporter (DAT), SLC6A3 (gene 6531) (UniProt Q01959) (assay: NVS_TR_hDAT: NovaScreen (NVS) Transporter Assay for human Dopamine Transporter (DAT) (AID 2283374)).
Procedure: NVS_TR_hDAT is a biochemical, single-readout assay that uses extracted gene-proteins in a cell-free assay. Measurements were taken 1 hour after chemical dosing in a 96-well plate.NVS_TR_hDAT is one of one assay component(s) measured or calculated from the NVS_TR_hDAT assay. It is designed to make measurements of radioligand binding, a form of binding reporter, as detected with scintillation counting signals by Filter-based radiodetection technology.Data from the assay component NVS_TR_hDAT was analyzed into 1 assay endpoint. This assay endpoint, NVS_TR_hDAT, was analyzed in the positive analysis fitting direction relative to DMSO as the negative control and baseline of activity. Using a type of binding reporter, loss-of-signal activity can be used to understand changes in the binding as they relate to the gene SLC6A3. Furthermore, this assay endpoint can be referred to as a primary readout, because the performed assay has only produced 1 assay endpoint. To generalize the intended target to other relatable targets, this assay endpoint is annotated to the transporter intended target family, where the subfamily is neurotransmitter transporter.
Binding assays used specific radioligands (tritiated, iodinated) with non-radioactive competitive displacement ligands in agonist or antagonist protocols (as indicated) and various reference compounds and inhibitors to titrate specific binding to receptors and transporters. Most enzyme assays (CYPs, kinases, phosphatases, proteases, HDACs) used recombinant protein and specific substrates (fluorescence mostly, some colorimetric and radioactive) and inhibitors, followed by a biochemical separation of substrate and product. All assays for the biochemical HTS were initially run in duplicate at a single concentration (10 uM for CYP450 assays and 25 uM for all others). […] Each assay was run with positive and negative controls, and concurrent controls on every plate. The follow-up (secondary) screen tested active chemical-pairs in concentration series, as well as a few additional assays not tested in the primary screen, some selected negative inactives, and several cases re-run in the concentration series for confirmatory purposes.

Sequence of human Dopamine Transporter (DAT), SLC6A3 (gene 6531) (Q01959 whole entry, looked up): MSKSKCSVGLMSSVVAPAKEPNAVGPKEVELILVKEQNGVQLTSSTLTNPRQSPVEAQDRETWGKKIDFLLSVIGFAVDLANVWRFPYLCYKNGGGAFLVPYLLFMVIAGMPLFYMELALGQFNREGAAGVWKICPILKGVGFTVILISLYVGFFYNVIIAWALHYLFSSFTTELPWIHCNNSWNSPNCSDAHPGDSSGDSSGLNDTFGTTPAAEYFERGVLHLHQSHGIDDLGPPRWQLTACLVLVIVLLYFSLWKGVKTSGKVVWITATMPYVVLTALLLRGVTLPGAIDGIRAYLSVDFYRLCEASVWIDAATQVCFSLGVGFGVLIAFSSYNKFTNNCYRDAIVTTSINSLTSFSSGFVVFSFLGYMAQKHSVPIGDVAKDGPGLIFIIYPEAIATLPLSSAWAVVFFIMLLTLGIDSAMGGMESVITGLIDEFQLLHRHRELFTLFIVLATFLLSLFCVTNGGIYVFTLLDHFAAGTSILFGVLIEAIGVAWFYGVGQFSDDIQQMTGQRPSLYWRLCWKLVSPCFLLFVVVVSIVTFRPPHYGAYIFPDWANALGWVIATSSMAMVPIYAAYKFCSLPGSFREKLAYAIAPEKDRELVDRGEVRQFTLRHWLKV

SMILES | outcome | AC50
O=[N+]([O-])c1cc(C(F)(F)F)c(Cl)c([N+](=O)[O-])c1Nc1ncc(C(F)(F)F)cc1Cl | inactive | 
Nc1c(Cl)cc([N+](=O)[O-])cc1Cl |  | 25 µM (active)
CC(C1CC1)C(O)(Cn1cncn1)c1ccc(Cl)cc1 (stereo not drawn) |  | 0.175 µM (active)
CC1(C(=O)Nc2ccc(O)c(Cl)c2Cl)CCCCC1 |  | 4.68 µM (active)
C[Si](Cn1cncn1)(c1ccc(F)cc1)c1ccc(F)cc1 |  | 9.33 µM (active)
CCCCOC(=O)[C@@H](C)Oc1ccc(Oc2ccc(C#N)cc2F)cc1 | inactive | 
CCC(=O)Nc1ccc(Cl)c(Cl)c1 |  | 6.22 µM (active)
C#CCC1=C(C)C(OC(=O)C2C(C=C(C)C)C2(C)C)CC1=O (stereo not drawn) |  | 12 µM (active)
CCCOCC(=Nc1ccc(Cl)cc1C(F)(F)F)n1ccnc1 |  | 10.2 µM (active)
CC(C)N(C(=O)SCC(Cl)=C(Cl)Cl)C(C)C |  | 7.84 µM (active)
CC(C)[C@H](C(=O)O[C@H](C#N)c1cccc(Oc2ccccc2)c1)c1ccc(Cl)cc1 |  | 16.2 µM (active)
CC(COc1ccc(Oc2ccccc2)cc1)Oc1ccccn1 (stereo not drawn) | inactive | 
FC(F)C(F)(F)OCC(Cn1cncn1)c1ccc(Cl)cc1Cl (stereo not drawn) |  | 7.59 µM (active)
CC(C)=CC1C(C(=O)OCN2C(=O)C3=C(CCCC3)C2=O)C1(C)C (stereo not drawn) | inactive | 
CC[C@H](C)[C@H]1O[C@]2(C=C[C@@H]1C)C[C@@H]1C[C@@H](C/C=C(\C)[C@@H](O[C@H]3C[C@H](OC)[C@@H](O[C@H]4C[C@H](OC)[C@@H](NC)[C@H](C)O4)[C@H](C)O3)[C@@H](C)/C=C/C=C3\CO[C@@H]4[C@H](O)C(C)=C[C@@H](C(=O)O1)[C@]34O)O2 | inactive | 
CSc1nnc(C(C)(C)C)c(=O)n1N | inactive | 
CCCCOC(=O)c1ccccc1C(=O)O |  | 8.41 µM (active)
C=C(C)[C@H]1Cc2c(ccc3c2O[C@@H]2COc4cc(OC)c(OC)cc4[C@@H]2C3=O)O1 | inactive | 
